Assay results: PubChem BioAssay AID463165 (Johns Hopkins Ion Channel Center, 2010)
Among all 310,000 compounds or so, about 1,400 (0.45%) were called active. The sample holds actives, similar compounds and a random draw of the others, so the mix is not that of the screen.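 The calls were made as follows: active = B-score, a plate-corrected calcium signal, over three deviations above library mean, with baseline fluorescence within five deviations of library mean; inactive = the rest.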

These compounds were tested against Regulator of G-protein signaling 4 (Homo sapiens) (UniProt P49798) (assay: RGS4 inhibitors, primary screen, cell-based, HEK293 M3R inducible RGS4, calcium flux (AID 463165;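 also: RGS4 expression induced by doxycycline in cells with stable M3 receptor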;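 as to B-score: B-score is computed from the integrated fluorescence ratio over baseline after carbachol; higher B-score means a larger calcium signal and so more RGS4 inhibition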)). Details: Fluo-4 calcium flux, at 10 µM, triggered by carbachol at its EC20; active compounds read high.
Chain of Regulator of G-protein signaling 4 (Homo sapiens) (P49798 whole entry, looked up): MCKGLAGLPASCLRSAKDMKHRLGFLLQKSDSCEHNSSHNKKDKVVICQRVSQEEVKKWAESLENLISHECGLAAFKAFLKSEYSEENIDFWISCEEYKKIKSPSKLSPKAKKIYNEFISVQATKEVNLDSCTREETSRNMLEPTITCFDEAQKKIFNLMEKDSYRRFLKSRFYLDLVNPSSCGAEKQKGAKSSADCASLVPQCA

B-score, active:
C1=C(N2CCOCC2)/C(=C/c2nc3ccccc3[nH]2)CC1 5.95, CCOC(=O)C1CCN(C(c2cc3cc(C)cc(C)c3[nH]c2=O)c2nnnn2C2CCCCC2)CC1 (centres undefined) 6.12, Cc1c(NC(=O)c2coc(=O)c(Br)c2)c(=O)n(-c2ccccc2)n1C 8.99, O=C(O)C(c1ccccc1)N1C(=O)/C(=C\c2ccc(-c3cccc(Cl)c3)o2)SC1=S (centres undefined) 10.3, Cc1nc(-c2ccccc2)sc1C(=O)/C=C/c1ccccc1 11.9, CCC(c1nnnn1Cc1ccco1)N(Cc1cc2cc(OC)ccc2[nH]c1=O)C1CCCCC1 (centres undefined) 16.8, COc1ccc(-c2csc(Nc3ccc(O)cc3)n2)cc1 8.75, C[C@H](NC(=O)c1nc[nH]c1C(=O)NCC(=O)OC(C)(C)C)c1ccccc1 5.48, Oc1ccc(/C=N/Nc2ccc(C(F)(F)F)cn2)cc1O 9.02, O=C(/C=C/c1ccc(Cl)c([N+](=O)[O-])c1)c1cccnc1 11, COc1ccc(S(=O)(=O)Nc2ccc(O)c(Sc3nc4ccccc4s3)c2)cc1 5.99, C#CCOc1ccc(/C=C2/C(=O)ON=C2C)cc1OCC 6.2, O=[N+]([O-])c1cc(Cl)cc(/C=N/NC(=S)Nc2cc(S(=O)(=O)N3CCOCC3)ccc2Cl)c1O 6.74

B-score, inactive:
CCOC(=O)CSc1nc(C)c(Oc2ccc(Cl)cc2Cl)c(=O)[nH]1, [O-][n+]1ccc(OCc2ccccc2)cc1, CC(=O)Nc1ccc(Nc2c([N+](=O)[O-])cc(S(C)(=O)=O)cc2[N+](=O)[O-])cc1, O=C(CSc1ncn[nH]1)N/N=C/c1ccc(F)cc1, COCCc1nn2c(=O)cc(COC(=O)c3cc(OC)c(OC)c(OC)c3)nc2s1, COc1cc(/C=C2/C(=O)NN(c3ccc(F)cc3)C2=O)cc([N+](=O)[O-])c1O, O=C(CN1CCC(O)(c2ccccc2)CC1)Nc1ccc2c(c1)OCCO2, O=C(CNC(=O)[C@@H]1Cc2ccccc2CN1)NC1CCCCC1, Cc1nc(-c2ccccc2)sc1C(=O)/C=C/N(C)C, COc1ccccc1CN(C)C(=O)C1(c2ccc(Cl)cc2)CC1, Cc1ccccc1Nc1nc(-c2cccnc2)cs1, Nc1nc(NCC2CCCO2)nc(Nc2ccccc2F)c1[N+](=O)[O-] (centres undefined), CCC(C)c1ccc(O)c(/C=N/O)c1 (centres undefined), COc1ccc(C(=O)CSc2nc(C)cc(C)n2)cc1[N+](=O)[O-], CCOc1ccc(OCC)c(NC(=O)CCS(=O)(=O)c2ccc(C)cc2)c1, CCC(c1nnnn1Cc1ccco1)N(CCc1ccccc1)Cc1cc2cccc(C)c2[nH]c1=O (centres undefined), O=C(Nc1cccnc1)c1ccc(Cl)c([N+](=O)[O-])c1, CS/C(=C\[N+](=O)[O-])Nc1ccc(C)cc1, CCCCNC(=O)N(O)C1N(/N=C/c2ccc(N(C)C)cc2)C(=S)SC1(C)C (centres undefined), O=S(=O)(Cc1cc(Sc2ccccc2)nc(-c2ccccc2)n1)c1ccccc1, CC1=NN(c2ccc(Cl)c(C(=O)O)c2)C(=O)/C1=C/c1ccc(-c2ccccc2[N+](=O)[O-])o1, O=C(Nc1cccc(Cl)c1)OCc1ccccn1, O=C(O)c1ccc2c(=O)n3c(nc2c1)/C(=C/c1ccc(OC(F)F)cc1OC(F)F)CC3, CC(C)CN(C(=O)CN1CCN(S(=O)(=O)c2ccccc2)CC1)c1c(N)n(CC(C)C)c(=O)[nH]c1=O, Clc1ccc(Nc2ncnc3c2nnn3Cc2ccccc2)cc1, Cn1c(N2CCOCC2)c(C=O)c2ccccc21, c1ccc(CN=C2Nc3ccccc3CS2)nc1, CCOc1ccc(/C=N/NC(=O)C(C)Sc2ccccn2)cc1OCC (centres undefined), O=C(CN1C(=O)NC2(CCCCCC2)C1=O)NCc1cccs1, COC(=O)c1ccc(Nc2ncnc3sccc23)cc1, COC(=O)/C=C(\Oc1ccccc1)C1(O)CCCCC1, CCOc1cc2[nH]c(=S)n(Cc3ccc(C(=O)N4CCN(C)CC4)cc3)c(=O)c2cc1OCC, Cc1cccc(N2C(=O)c3ccc(C(=O)Nc4cccc(C(=O)O)c4)cc3C2=O)c1, CCc1nnc(NS(=O)(=O)c2ccc(NS(=O)(=O)c3ccccc3)cc2)s1, Nc1c(-c2ccc(F)cc2)cnn1C1CCS(=O)(=O)C1 (centres undefined), CCOC(=O)c1ccc(NC(=O)Cc2cccs2)cc1, Cc1nc2ccccc2c(=O)n1-c1ccc(NS(=O)(=O)c2ccc(F)cc2F)cc1, CCc1ccc(N(C(=O)c2csnn2)C(C(=O)NC2CCCCC2)c2ccncc2)cc1 (centres undefined), CC(OC(=O)CCc1nc(=O)c2ccccc2n1C)C(=O)NCc1ccc2c(c1)OCO2 (centres undefined), Nc1ccccc1/C=N\N=C/c1ccccc1N, CCc1ccc(C2C(C#N)=C(N)N(N(C)C)C3=C2C(=O)CCC3)s1 (centres undefined), Cc1ccc(N(C(=O)c2ccc(CN3CCOCC3)o2)C(C(=O)NCCC(C)C)c2cccs2)c(C)c1 (centres undefined), Cc1ccc(Nc2nc(N3CCOCC3)nc(N3CCOCC3)n2)cc1Cl, CCCCN(CCCC)CC(O)Cn1c2ccccc2c(=O)c2ccccc21 (centres undefined), O=C(N/N=C/c1cc(Cl)cc([N+](=O)[O-])c1O)C(O)(c1ccccc1)c1ccccc1, CC(=O)NCCC(=O)Nc1nc(-c2ccc3c(c2)OCCO3)cs1, CC(Oc1ccccc1)C(=O)Nc1c2c(nn1-c1ccccc1)CS(=O)C2 (centres undefined), CN=C(NC#N)NCCSCc1nc[nH]c1C, CC(=O)c1nn(-c2cccc(C(F)(F)F)c2)c(=O)[nH]c1=O, Cc1ccc(-n2[nH]c(C)c(/C=N/NC(=O)c3cccc([N+](=O)[O-])c3)c2=O)cc1C, COCCn1c(SCC(=O)c2[nH]c(C)c(C(C)=O)c2C)nc2ccccc2c1=O, Cc1ccc(-n2c(SCC(=O)N3CCC(C(=O)O)CC3)nc3ccccc3c2=O)cc1C, COc1ccc(N2CCN(C(=O)COC(=O)c3cccc(S(=O)(=O)Nc4ccccc4OC)c3)CC2)cc1, COc1ccc(OCc2cn3c(C)cc(C)nc3n2)cc1, CC(C)c1ccc(/C=C2\NC(=O)NC2=O)cc1, CC(C)c1cc(C(=O)N/N=C/C(Br)=C/c2ccccc2)n[nH]1
